PubChem BioAssay (NCATS)
Results filed as inconclusive are left out. Active and inactive are the calls of the source. Unless noted, calls follow the shape of the dose curve; as a rule, active = well fitted curve in the direction sought with a large enough effect; inconclusive = small, poorly fitted or top-dose-only effect, or another doubt; inactive = no such curve, though single readings can be large; an effect the other way counts as inactive or inconclusive.

Experiments:
[1] = S16 Schwann cell PMP22 intronic element beta-lactamase assay (AID 624044; calls by dose curve; also: nearly all actives have a fitted effect of over 15% in size; also: potency is read from the fitted curve at half-maximal effect)
Method in brief: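 Beta-lactamase reporter under a PMP22 intronic regulatory element in stable S16 rat Schwann cells; 24 h compound exposure. 460 nm blue signal normalized between DMSO (0%) and potassium clavulanate, with 535 nm FRET tracking viability; curves classed by r2 and response.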

[2] = qHTS assay for small molecule activators of the p53 signaling pathway (AID 651743; active = well fitted activation curve with a large enough effect in the signal ratio, not every such curve was filed as active; the % refers to the signal ratio; also: % of control where 0% means no effect); conditions: HCT-116 p53RE-bla, beta-lactamase FRET ratio, 16 h; stronger effect = higher value
Method in brief: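 Following 16 hours of compound exposure at 37 C, HCT-116 cells bearing the p53RE-bla reporter were loaded with LiveBLAzer B/G FRET substrate for 2 hours at room temperature and fluorescence intensity was recorded.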

[3] = qHTS assay for environmental chemicals that activate the Aryl hydrocarbon Receptor (AhR) signaling pathway (AID 651777); conditions: 1A2-DRE human hepatoma cells, luciferase, 24 h; stronger effect = higher value; also: % of control where 0% means no effect; nearly all actives have a fitted effect of over 15% in size
Method in brief: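 AhR activation is scored as a rise in luciferase from a stable DRE–CYP1A2 promoter construct in human hepatoma cells. Treatment lasts 24 hr at 37 C; detection uses One-Glo after 30 min at room temperature.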

[4] = target: Peroxisome proliferator-activated receptor alpha (Homo sapiens) (UniProt Q07869); test: qHTS assay for small molecule agonists of the peroxisome proliferator-activated receptor alpha (PPARalpha) signaling pathway (AID 651778); conditions: PathHunter PPARalpha complementation, chemiluminescence, 6 h; max response: stronger effect = higher value; also: potency is read from the fitted curve at half-maximal effect; as to max response: % of control where 0% means no effect
Chain of Peroxisome proliferator-activated receptor alpha (Homo sapiens) (Q07869 whole entry, looked up, the tested form may be a part): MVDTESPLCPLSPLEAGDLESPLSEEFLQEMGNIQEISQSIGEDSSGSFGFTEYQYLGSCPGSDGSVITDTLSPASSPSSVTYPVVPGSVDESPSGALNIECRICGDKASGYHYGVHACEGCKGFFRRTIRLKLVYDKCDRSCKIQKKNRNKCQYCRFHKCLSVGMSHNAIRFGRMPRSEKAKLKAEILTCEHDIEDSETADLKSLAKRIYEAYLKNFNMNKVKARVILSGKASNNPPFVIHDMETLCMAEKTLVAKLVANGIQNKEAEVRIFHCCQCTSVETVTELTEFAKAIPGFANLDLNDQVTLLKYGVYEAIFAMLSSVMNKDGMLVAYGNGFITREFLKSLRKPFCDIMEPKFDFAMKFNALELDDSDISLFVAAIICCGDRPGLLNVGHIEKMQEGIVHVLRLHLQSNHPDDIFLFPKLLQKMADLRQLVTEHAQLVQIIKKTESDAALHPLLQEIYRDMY
Method in brief: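 Enzyme-fragment complementation assay in which ligand-bound PPARalpha translocates and forms an active enzyme that generates chemiluminescence. Cells were plated overnight, exposed to compound for 6 hr at 37 C, and then given detection reagent for 60 min at room temperature.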

[5] = target: Glutaminase kidney isoform, mitochondrial (Homo sapiens) (UniProt O94925); test: qHTS for Inhibitors of Glutaminase (GLS): LOPAC Validation (AID 624146);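 also: glutamate product detected by oxidase and peroxidase coupled Amplex red fluorescence gain; % is scaled to controls: 0 for no effect and ±100 for the full control effect; nearly all actives have a fitted effect of over 60% in size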
Chain of Glutaminase kidney isoform, mitochondrial (Homo sapiens) (O94925 whole entry, looked up, canonical isoform): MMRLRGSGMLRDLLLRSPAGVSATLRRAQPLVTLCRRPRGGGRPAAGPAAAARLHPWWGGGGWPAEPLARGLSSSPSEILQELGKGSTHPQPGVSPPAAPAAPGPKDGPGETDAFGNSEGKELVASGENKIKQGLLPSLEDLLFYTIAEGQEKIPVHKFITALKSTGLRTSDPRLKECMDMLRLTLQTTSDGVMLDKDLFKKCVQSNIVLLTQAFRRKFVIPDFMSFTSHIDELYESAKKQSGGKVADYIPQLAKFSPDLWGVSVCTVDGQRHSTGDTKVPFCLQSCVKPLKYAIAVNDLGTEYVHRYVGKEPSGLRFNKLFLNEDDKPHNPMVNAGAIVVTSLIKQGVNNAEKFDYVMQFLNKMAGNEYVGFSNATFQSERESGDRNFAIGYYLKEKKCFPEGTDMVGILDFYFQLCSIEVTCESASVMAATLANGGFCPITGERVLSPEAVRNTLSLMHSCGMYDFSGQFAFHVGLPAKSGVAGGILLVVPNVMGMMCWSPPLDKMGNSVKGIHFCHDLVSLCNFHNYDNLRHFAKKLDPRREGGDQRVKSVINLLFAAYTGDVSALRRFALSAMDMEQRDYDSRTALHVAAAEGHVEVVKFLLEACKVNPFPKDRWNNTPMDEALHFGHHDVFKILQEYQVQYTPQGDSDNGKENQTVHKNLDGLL
Method in brief: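 Compounds were pin-transferred onto hKGA, after which L-glutamine (1 mM solution) and a detection mix of glutamate oxidase, HRP and Amplex Red were added. Initial and 30 min RT fluorescence reads were collected.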

[6] = qHTS of Trypanosoma Brucei Inhibitors: LOPAC Validation (AID 624147); also: 0% is about no effect
Method in brief: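 Quantitative HTS: titrated library compounds versus trypanosomal pyruvate kinase in TEA buffer (pH 7.2) containing KCl, MgCl2, BSA and Tween-20. Reactions were initiated with ADP, 130 uM final. Kinase-Glo Plus luminescence was read after 45 min at RT.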

[7] = target: Glucagon-like peptide 1 receptor (Homo sapiens) (UniProt P43220); test: qHTS of GLP-1 Receptor Agonists: LOPAC Validation (AID 624148);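 also: 0% is about no effect; higher luminescence signal means agonism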
Chain of Glucagon-like peptide 1 receptor (Homo sapiens) (P43220 whole entry, looked up): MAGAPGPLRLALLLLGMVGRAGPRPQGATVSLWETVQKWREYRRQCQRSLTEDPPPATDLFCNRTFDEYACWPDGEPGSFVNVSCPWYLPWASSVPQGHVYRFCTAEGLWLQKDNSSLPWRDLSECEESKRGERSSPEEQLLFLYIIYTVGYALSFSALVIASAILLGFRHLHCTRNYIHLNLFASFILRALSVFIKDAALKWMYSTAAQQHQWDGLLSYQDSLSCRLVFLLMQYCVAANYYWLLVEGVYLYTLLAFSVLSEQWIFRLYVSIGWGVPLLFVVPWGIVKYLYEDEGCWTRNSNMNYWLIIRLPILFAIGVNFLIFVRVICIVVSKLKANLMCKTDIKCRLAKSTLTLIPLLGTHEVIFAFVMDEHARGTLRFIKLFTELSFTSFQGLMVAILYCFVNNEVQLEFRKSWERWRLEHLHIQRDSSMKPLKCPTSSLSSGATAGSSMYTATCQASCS
Method in brief: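 HEK293 cells stably co-expressing GLP-1R and a cAMP-responsive luciferase reporter, plated 12 hours before compound, then incubated 4-6 hr at 37 deg C. Luminescence read 12 min after detection reagent.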

[8] = qHTS of Nrf2 Activators: LOPAC Validation (AID 624149); also: 0% is about no effect
Method in brief: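 Cells (AREc32_Fluc) are plated at 1000 per well in OPTI-MEM containing 5% FBS and left overnight. Compounds are pinned in and incubated 24 hr at 37 deg C, and firefly luciferase is detected with Steady-Glo.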

[9] = HTS Assay for Allosteric Antagonists of the Human D2 Dopamine Receptor: Hit Validation in HTRF (AID 624455);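 also: stable D1 dopamine receptor cell line scored for blocking the D1 response; % is scaled to controls: 0 for no effect and ±100 for the full control effect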
Method in brief: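 Inhibition of the D1-mediated response is measured by HTRF in cells that stably express the D1 dopamine receptor. Compounds reaching this step are hits from calcium-flux antagonism testing at EC80 dopamine in inducible Hek293 Trex D2 cells.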

[10] = qHTS Assay for Identification of Small Molecule Agonists for NFkB Signaling Pathway. (AID 624478);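 also: compounds tested together with TNF alpha at its EC50 of 10 pM; 0% is about no effect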
Method in brief: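 Activators were sought in reporter cells stimulated at the TNF alpha EC50 (10 pM final). Compound and cytokine were co-incubated 5 hours at 37 C before beta-lactamase substrate detection by dual-emission fluorescence.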

[11] = qHTS Assay for Identification of Small Molecule Antagonists for NFkB Signaling Pathway. (AID 624479; calls by dose curve;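 also: pathway stimulated with TNF alpha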; also: potency is read from the fitted curve at half-maximal effect)
[12] = Cell Proliferation Assay against the TMD8 Cell Line (AID 651645); conditions: TMD8 DLBCL cell line proliferation/viability; at 46.1 µM (top of the series);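 also: cells exposed to compound for 48 h before reading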
Method in brief: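 Cell viability of the ABC DLBCL line TMD8 is measured by CellTiter-Glo luminescence following a 48-hour incubation with compound. Percent activity uses DMSO as 100% and 9.2 uM bortezomib (final) as 0%.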

[13] = Cell Proliferation Assay against the HBL1 Cell Line (AID 651646); conditions: HBL1 DLBCL cells; at 46.1 µM (top of the series);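 also: cells exposed to compound for 48 h before reading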
Method in brief: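 HBL1, 500 cells/well, RPMI no phenol red + 5% FBS; cpd pinned, 48 h 37C/5% CO2; CellTiter-Glo, 15 min RT, luminescence. % activity: DMSO = 100%, bortezomib 9.2 uM final = 0%.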

[14] = qHTS assay for small molecule agonists of the antioxidant response element (ARE) signaling pathway (AID 651741; active = well fitted activation curve with a large enough effect in the signal ratio; the % refers to the signal ratio; also: potency is read from the fitted curve at half-maximal effect); conditions: HepG2 ARE-bla reporter, beta-lactamase FRET ratio, 16 h
Method in brief: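 Stably integrated ARE-beta-lactamase reporter HepG2 cells; 16 h compound incubation, 37 C; LiveBLAzer FRET substrate 2 h at room temperature; fluorescence intensity.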

[15] = qHTS assay for small molecule activators of the nuclear factor-kappa B (NF-kB) signaling pathway (AID 651749; active = well fitted activation curve with a large enough effect in the signal ratio; the % refers to the signal ratio; also: % of control where 0% means no effect); conditions: NF-kB-bla ME-180 cells, beta-lactamase FRET ratio, 16 h; stronger effect = higher value
Method in brief: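 In this qHTS format, compounds acting as activators increase NF-kB-driven beta-lactamase in ME-180 cells, measured as disrupted FRET after 16 hr exposure at 37C and 5% CO2.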

[16] = target: Tumor necrosis factor (Homo sapiens) (UniProt P01375); test: qHTS assay to identify small molecules that stimulate Tumor Necrosis Factor-alpha (TNF-alpha) secretion (AID 651757; active = well fitted curve in the direction sought with a large enough effect in the signal ratio; the % refers to the signal ratio; also: 0% is about no effect)
Chain of Tumor necrosis factor (Homo sapiens) (P01375 whole entry, looked up): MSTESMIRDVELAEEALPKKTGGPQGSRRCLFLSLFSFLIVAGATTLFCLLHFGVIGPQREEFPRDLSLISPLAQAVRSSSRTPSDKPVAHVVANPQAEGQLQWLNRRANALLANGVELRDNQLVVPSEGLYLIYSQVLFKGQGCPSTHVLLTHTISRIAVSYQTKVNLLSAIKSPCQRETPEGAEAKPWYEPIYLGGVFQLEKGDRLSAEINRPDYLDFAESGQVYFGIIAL
Method in brief: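 Human monocytic THP-1 cells are plated, treated with compound and held at 37 C for 17 hrs. Labeled anti-TNF-alpha antibody mixture is then added; after 3 hr at room temperature, TR-FRET signal reports secreted TNF-alpha.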

[17] = qHTS assay to identify small molecules that stimulate interleukin-8 (IL-8) secretion (AID 651758; active = well fitted activation curve with a large enough effect in the signal ratio; the % refers to the signal ratio; also: 0% is about no effect)
Method in brief: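 Compounds are added to THP-1 cells (2000 per well) and left 16 hrs at 37 C. A labeled anti-IL-8 antibody pair is then added, and IL-8 secretion is measured by time-resolved FRET after 1-3 hrs at room temperature.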

[18] = Cytotoxicity counterscreen for NFkB agonists and antagonists (AID 624476); conditions: NFkB reporter cell line viability counterscreen; also: potency is read from the fitted curve at half-maximal effect
[19] = Cell Proliferation Assay against the TMD8 Cell Line (Caspase readout at 16 hrs) (AID 651712); conditions: TMD8 lymphoma cells, caspase activation luminescence; also: potency is read from the fitted curve at half-maximal effect
Method in brief: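 Caspase-Glo luminescence after 16 h compound exposure of TMD8 cells, 37 °C, 5% CO2. Medium: RPMI without phenol red, 5% FBS. Normalisation: DMSO = 0%, bortezomib 9.2 uM final = 100%.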

[20] = Cell Proliferation Assay against the TMD8 Cell Line (Caspase readout at 8 hrs) (AID 651713); also: potency is read from the fitted curve at half-maximal effect;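 as to caspase activation: 0% = DMSO and 100% = 9.2 µM bortezomib caspase signal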
Method in brief: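 Caspase 3/7 activation in ABC DLBCL TMD8 cells is measured by luminescence after an 8 h compound exposure at 37C. Relative light units are scaled between DMSO (0%) and 9.2 uM final bortezomib (100%).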

SMILES: CCCCCCCCCCCC(CC1OC(=O)C1CCCCCC)OC(=O)C(CC(C)C)NC=O (stereo unspecified)
- Potency [1]: 12.6 µM (active)

SMILES: Nc1nc2c(c(=O)[nH]1)N(C=O)[C@H](CNc1ccc(C(=O)N[C@@H](CCC(=O)O)C(=O)O)cc1)CN2
- Potency [1]: inactive

SMILES: C[C@]12CC[C@@H]3c4ccc(O)cc4CC[C@H]3[C@H]1CC[C@H]2O
- activation [2]: 13.4% (inactive)
- activation [3]: 2.62% (inactive)
- max response [4]: -1.17% (inactive)

SMILES: CN[C@H](CC(C)C)C(=O)N[C@H]1C(=O)N[C@@H](CC(N)=O)C(=O)N[C@@H]2C(=O)N[C@H]3C(=O)N[C@H](C(=O)N[C@H](C(=O)O)c4cc(O)cc(O)c4-c4cc3ccc4O)[C@H](O)c3ccc(c(Cl)c3)Oc3cc2cc(c3O[C@@H]2O[C@H](CO)[C@@H](O)[C@H](O)[C@@H]2O[C@H]2C[C@](C)(N)[C@H](O)[C@H](C)O2)Oc2ccc(cc2Cl)[C@H]1O
- outcome [5]: inactive
- outcome [6]: inactive
- outcome [7]: inactive
- outcome [8]: inactive
- outcome [9]: inactive

SMILES: COc1cc(C)c(Sc2cnc(NC(=O)c3ccc(CNC(C)C(C)(C)C)cc3)s2)cc1C(=O)N1CCN(C(C)=O)CC1 (stereo unspecified)
- outcome [10]: inactive
- Potency [11]: 26.6 µM (active)
- viability (% of control) [12]: 18.7%
- viability, percent of control [13]: 12.9%

SMILES: O=c1[nH]c(=O)n([C@H]2C[C@@H](O)[C@@H](CO)O2)cc1C=CBr
- outcome [5]: inactive
- outcome [6]: inactive
- outcome [7]: inactive
- outcome [8]: inactive
- outcome [9]: inactive

SMILES: COc1ccc2cc([S+]([O-])Cc3ncc(C)c(OC)c3C)nc2c1
- outcome [5]: inactive
- outcome [6]: inactive
- outcome [7]: inactive
- outcome [8]: inactive
- outcome [9]: inactive

SMILES: COc1ccc2c(c1OC)C(=O)OC2[C@H]1c2c(cc3c(c2OC)OCO3)CCN1C (stereo partly specified)
- Potency [1]: inactive

SMILES: O=C1c2cccc(O)c2C(=O)c2c(O)cc(CO)cc21
- activation [2]: 6.22% (inactive)
- activation [3]: 2.38% (inactive)
- max response [4]: -2.01% (inactive)

SMILES: Cc1cc(O)c2c(c1)C(=O)c1cccc(O)c1C2=O
- Potency [14]: 26.6 µM (active)
- activation [2]: -1.77% (inactive)
- activation [15]: -0.078% (inactive)
- outcome [16]: inactive
- outcome [17]: inactive
- activation [3]: 0.266% (inactive)
- max response [4]: -1.41% (inactive)

SMILES: CC(C=CC1=C(C)CCCC1(C)C)=CC=CC(C)=CC(=O)Nc1ccc(O)cc1
- activation [2]: 0.252% (inactive)
- activation [3]: -5.07% (inactive)
- Potency [4]: 8.91 µM (active)

SMILES: Cn1c(Nc2ccc(C(F)(F)F)cc2)nc2cc(Oc3ccnc(-c4ncc(C(F)(F)F)[nH]4)c3)ccc21
- Potency [18]: 20.9 µM (active)
- outcome [10]: inactive
- Potency [11]: 1.33 µM (active)
- viability (% of control) [12]: 15.6%
- viability, percent of control [13]: 33%
- Potency [19]: 16.6 µM (active)
- Potency [20]: inactive

SMILES: OCC(O)C(O)C(O)CO (stereo unspecified)
- Potency [1]: inactive

SMILES: COc1ccc([C@@H]2CNC(=O)C2)cc1OC1CCCC1
- Potency [1]: inactive

SMILES: OC[C@@H](O)[C@@H](O)[C@H](O)[C@@H](O)CO
- activation [2]: -2.74% (inactive)
- activation [15]: -0.0055% (inactive)
- activation [3]: 0.287% (inactive)
- max response [4]: -1.39% (inactive)

SMILES: COc1cc2c(cc1OC)[C@@H]1C(=O)c3ccc4c(c3O[C@@H]1CO2)C=CC(C)(C)O4
- Potency [18]: 26.4 µM (active)
- outcome [10]: inactive
- Potency [11]: inactive
- viability (% of control) [12]: 2.43%
- viability, percent of control [13]: 18.7%
- Potency [20]: inactive

SMILES: N#Cc1ccc(COC[C@H]2O[C@@H](n3c(NCc4ccc(Cl)c(Cl)c4)nc4c(N)ncnc43)[C@@H](O)[C@@H]2O)cc1
- outcome [10]: inactive
- viability (% of control) [12]: 1.09%
- viability, percent of control [13]: 17.4%
- Potency [20]: 29.6 µM (active)
